This note sets out measurements from PubChem BioAssay (NCI).

About 83,000 compounds went through this panel and 20% of them were active in at least one assay; those are over-represented in the sample as a whole.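 Cell lines were cultured in 96-well plates, exposed to a single compound concentration, and assessed for percent growth 48 hours later.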 Unmarked numbers belong to inactive results. Activity calls are given as the source filed them. Rule for the calls: active = growth percent below 10; inactive = the rest.

Among the test systems are SK-MEL-2 melanoma; EKVX NSCLC; SN12C renal; UO-31 renal; TK-10 renal; ACHN renal; CAKI-1 renal; A498 renal; MOLT-4 leukemia; CCRF-CEM leukemia.
What all share (experiment): NCI-60 one-dose screen, 48 h (100 = growth as untreated, 0 = no growth, -100 = all killed)
Holding throughout (settings): 10 µM

On to `COc1ccc(-c2cc(-c3ccc(Cl)cc3)nc(SCCCC(=O)NO)n2)cc1OC`, for which the growth was 13.3% in the assay with SK-MEL-2 melanoma; -13.8% (active) in the assay on EKVX NSCLC; 6.47% (active) with SN12C renal; -53.2% (active) in the assay on UO-31 renal; 17.8% in the assay with TK-10 renal; -19.7% (active) with ACHN renal. For the same compound, the growth was -5.05% (active) in the assay with CAKI-1 renal, -40.1% (active) with A498 renal and 9.38% (active) in the assay with MOLT-4 leukemia.
As to `CCCN1CN2C(=O)N3CN(CCC)CN4C(=S)N(C1)C2C34` (configuration not stated), the growth was 102% with SK-MEL-2 melanoma; 95.2% in the assay on EKVX NSCLC; 100% in the assay with SN12C renal; 94.6% in the assay on UO-31 renal; 93.2% in the assay with TK-10 renal; 94.4% in the assay with ACHN renal. Further, the growth is 90.4% in the assay on CAKI-1 renal, 108% with A498 renal, 94.9% in the assay on CCRF-CEM leukemia and 103% in the assay with MOLT-4 leukemia.
As to `COc1ccc(/C=C/C(=O)C(=O)/C=C/c2ccc(OC)c(OC)c2)cc1OC`, the growth in the assay on SK-MEL-2 melanoma is 96.6%; with EKVX NSCLC, 62.6%; in the assay on SN12C renal it was 2.82% (active); in the assay with UO-31 renal, 0.571% (active); with TK-10 renal, 68.6%; in the assay with ACHN renal it was -0.679% (active). The growth was 84.3% with CAKI-1 renal, 72.9% with A498 renal and 23.4% in the assay on MOLT-4 leukemia.
Take `Cc1[nH]c2ccccc2c1/C=N/Nc1ncnc2sc3c(c12)CCN(CC(=O)OC(C)(C)C)C3`: the growth with SK-MEL-2 melanoma is 92.6%; with EKVX NSCLC it was 134%; in the assay on SN12C renal it was 85.3%; in the assay on UO-31 renal it was 65.5%; in the assay on TK-10 renal, 101%; in the assay on ACHN renal, 54.2%. The growth is 47.2% in the assay on CAKI-1 renal, 51.8% in the assay on A498 renal and 46.5% in the assay with MOLT-4 leukemia.
In the case of `Cc1cc(Cl)ccc1Nc1nc(C(F)(F)F)ccc1C(=O)N/N=C/c1cccc(O)c1`, the growth was 16% in the assay with SK-MEL-2 melanoma; 20.8% in the assay on EKVX NSCLC; 52.3% in the assay on SN12C renal; 6.02% (active) in the assay on UO-31 renal; 85.9% in the assay with TK-10 renal; 28.3% in the assay on ACHN renal. The growth with CAKI-1 renal is 25.5%; with A498 renal, -41.5% (active); with MOLT-4 leukemia, 3.63% (active).
Turning to `CCOC(=O)c1cocc1C(=O)O`, the growth was 105% with SK-MEL-2 melanoma; 103% in the assay with EKVX NSCLC; 105% in the assay on SN12C renal; 93.3% in the assay on UO-31 renal; 118% in the assay on TK-10 renal; 111% in the assay on ACHN renal. The growth is 107% in the assay with CAKI-1 renal, 112% in the assay on A498 renal and 86.5% in the assay with MOLT-4 leukemia.
As for `O=C(Nc1ccc(NS(=O)(=O)c2ccc(F)cc2)cc1)C12CC3CC(CC(C3)C1)C2`, the growth is 107% in the assay on SK-MEL-2 melanoma; 74.4% with EKVX NSCLC; 92.6% in the assay on SN12C renal; 75.1% in the assay with UO-31 renal; 96.7% with TK-10 renal; 102% with ACHN renal. The growth was 86% in the assay on CAKI-1 renal, 90.8% in the assay on A498 renal, 84.2% in the assay on CCRF-CEM leukemia and 77.7% with MOLT-4 leukemia.
With `COc1ccc(-c2cc(-c3ccc(OC)c(OC)c3)nc(SCCCC(=O)NO)n2)cc1`, the growth is -5.66% (active) in the assay on SK-MEL-2 melanoma; -15.3% (active) with EKVX NSCLC; 5.59% (active) in the assay with SN12C renal; -74.3% (active) in the assay on UO-31 renal; -0.0305% (active) with TK-10 renal; -24.9% (active) in the assay on ACHN renal. Moreover, the values for the growth with CAKI-1 renal, in the assay with A498 renal and in the assay on MOLT-4 leukemia were -29.2% (active), -32.4% (active) and 7.15% (active), respectively.
As for `O=C(O)c1ccc(-n2cc(CNc3ccc(Cl)cc3)c(-c3ccccc3)n2)cc1`, the growth in the assay on SK-MEL-2 melanoma was 78.5%; with EKVX NSCLC, 78.1%; in the assay on SN12C renal, 94.9%; in the assay with UO-31 renal, 82.4%; with TK-10 renal, 91.7%; in the assay on ACHN renal, 79.5%. For the same compound, the growth is 88.8% in the assay with CAKI-1 renal, 91.4% with A498 renal and 82.4% in the assay with MOLT-4 leukemia.
In the case of `COc1ccc(-c2cc(-c3ccc(Cl)cc3)nc(SCCCC(=O)NO)n2)cc1`, the growth is 0.495% (active) with SK-MEL-2 melanoma; -19.2% (active) in the assay on EKVX NSCLC; 2.49% (active) with SN12C renal; -40.9% (active) in the assay with UO-31 renal; 13.8% in the assay on TK-10 renal; 2.98% (active) with ACHN renal. Moreover, the growth in the assay on CAKI-1 renal is -0.0585% (active); in the assay on A498 renal, -19% (active); in the assay with MOLT-4 leukemia, 9.27% (active).
With `C=CCN(CC=C)C(=O)[C@H](CC)[C@@H]1CC[C@@H](C)[C@@H]([C@H](C)[C@@H](O)[C@@H](C)C(=O)[C@H](CC)C2O[C@]3(C=CC(=O)[C@]4(CC[C@@](C)([C@H]5CC[C@](O)(CC)[C@H](C)O5)O4)O3)[C@H](C)C[C@@H]2C)O1` (some centres not stated), the growth in the assay with SK-MEL-2 melanoma is 22.1%; with EKVX NSCLC, 12.8%; in the assay with SN12C renal, 19.8%; in the assay with UO-31 renal it was 0.66% (active); in the assay on TK-10 renal it was 35.5%; in the assay on ACHN renal, 5.47% (active). In addition, the results for the growth with CAKI-1 renal, in the assay with A498 renal and in the assay on MOLT-4 leukemia were 13.7%, 22.2% and 28.8%, respectively.
For `CCCN(CCC)C(=O)[C@H](CC)[C@@H]1CC[C@@H](C)[C@@H]([C@H](C)[C@@H](O)[C@@H](C)C(=O)[C@H](CC)C2O[C@]3(C=C[C@@H](O)[C@]4(CC[C@@](C)([C@H]5CC[C@](O)(CC)[C@H](C)O5)O4)O3)[C@H](C)C[C@@H]2C)O1` (some centres not stated), the growth in the assay with SK-MEL-2 melanoma is 0.709% (active); in the assay on EKVX NSCLC it was -13.6% (active); with SN12C renal, 3.43% (active); in the assay on UO-31 renal, -16.8% (active); with TK-10 renal, 20.7%; with ACHN renal it was -2.43% (active). Besides, the growth was -8.15% (active) in the assay on CAKI-1 renal, -20.3% (active) with A498 renal and 15.3% in the assay on MOLT-4 leukemia.
As for `COc1cc(-c2csc(NC(=O)Nc3cc(C(F)(F)F)cc(C(F)(F)F)c3)n2)cc(OC)c1OC`, the growth in the assay with SK-MEL-2 melanoma was 7.21% (active); in the assay on EKVX NSCLC, 4.59% (active); in the assay with SN12C renal, 7.93% (active); in the assay with UO-31 renal it was 7.12% (active); in the assay on TK-10 renal, 9.24% (active); in the assay on ACHN renal it was 4.33% (active). The growth was 10.4% in the assay on CAKI-1 renal, 10.1% in the assay on A498 renal and 17.4% with MOLT-4 leukemia.
Consider `CC[C@H]1OC(=O)[C@H](C)[C@@H](O[C@H]2C[C@@](C)(OC)[C@@H](O)[C@H](C)O2)[C@H](C)[C@@H](O[C@@H]2O[C@H](C)C[C@H](N(C)C)[C@H]2O)[C@](C)(OC)C/C(C)=C2/O[C@@]1(C)C=C2C`, for which the growth was -17.3% (active) with SK-MEL-2 melanoma; 75% in the assay on EKVX NSCLC; 76.9% with SN12C renal; 50.5% in the assay on UO-31 renal; 97.4% in the assay on TK-10 renal; 24.5% in the assay with ACHN renal. Besides, the growth is 21.7% in the assay with CAKI-1 renal, 83.9% in the assay with A498 renal and 1.08% (active) in the assay with MOLT-4 leukemia.
As for `CC(C)(C)OC(=O)N1CCc2c(sc3ncnc(N/N=C/c4ccc(Br)cc4)c23)C1`, the growth in the assay with SK-MEL-2 melanoma was 68.4%; in the assay with EKVX NSCLC, 52%; with SN12C renal it was 75.2%; in the assay with UO-31 renal, 44.7%; in the assay on TK-10 renal it was 78.2%; in the assay with ACHN renal it was 53.1%. Besides, the growth was 41% with CAKI-1 renal, 31.2% in the assay with A498 renal and 33.9% in the assay with MOLT-4 leukemia.
`C=CCn1c(SCC(=O)Nc2ccc(C(=O)/C=C/c3ccc(Cl)cc3)cc2)nnc1-c1cc(-c2ccccc2)nc2ccccc12`: the growth was 97.2% in the assay with SK-MEL-2 melanoma; 79.1% with EKVX NSCLC; 70.8% in the assay with SN12C renal; 35.4% in the assay on UO-31 renal; 94.8% with TK-10 renal; 82.3% in the assay on ACHN renal. Moreover, the growth in the assay with CAKI-1 renal is 61.7%; in the assay on A498 renal, 81.4%; in the assay on MOLT-4 leukemia it was 12.8%.
With `O=C(CCNC(=O)c1nc(-c2ccccc2)n(-c2ccc(Cl)cc2)n1)NO`, the growth in the assay on SK-MEL-2 melanoma is 91.7%; in the assay on EKVX NSCLC it was 95.8%; with SN12C renal it was 103%; in the assay on UO-31 renal it was 88.3%; in the assay with TK-10 renal, 94.4%; in the assay with ACHN renal it was 100%. Moreover, the growth was 97.3% with CAKI-1 renal, 114% in the assay on A498 renal and 98% in the assay on MOLT-4 leukemia.
On to `Cc1c(O)c(=O)ccn1C1CCC(CC2CCC(n3ccc(=O)c(O)c3C)CC2)CC1` (configuration not stated), for which the growth with SK-MEL-2 melanoma is 66.8%; in the assay on EKVX NSCLC, 10.2%; with SN12C renal, 41.5%; in the assay with UO-31 renal, 38.6%; in the assay with TK-10 renal, 50.1%; in the assay on ACHN renal, 35.7%. For the same compound, the growth was 25.2% in the assay on CAKI-1 renal, 50.9% in the assay on A498 renal and 25.7% in the assay on MOLT-4 leukemia.
Regarding `CC(C)(C)OC(=O)N1CCc2c(sc3ncnc(N/N=C/c4cccc(Br)c4)c23)C1`, the growth in the assay on SK-MEL-2 melanoma is 76.1%; in the assay on EKVX NSCLC, 26.3%; in the assay with SN12C renal, 50.9%; in the assay with UO-31 renal it was 21%; with TK-10 renal it was 56.3%; with ACHN renal, 33.9%. Also, the growth in the assay on CAKI-1 renal was 31.4%; with A498 renal, 72.7%; in the assay with MOLT-4 leukemia it was 18%.
Consider `Cc1cc(CSc2ccccc2C(=O)N2CC=C(c3ccccc3)CC2)on1`, for which the growth in the assay on SK-MEL-2 melanoma is 94.1%; in the assay with EKVX NSCLC it was 90.7%; in the assay with SN12C renal it was 105%; with UO-31 renal, 88.1%; in the assay on TK-10 renal it was 96.9%; in the assay with ACHN renal it was 91.6%. Moreover, the growth in the assay on CAKI-1 renal is 86.3%; with A498 renal it was 98.4%; in the assay on MOLT-4 leukemia, 91.6%.
